KLF5 inh – KLF5 expression inhibitors, primary screen, DLD-1 cells, luminescence | DLD-1 KLF5 promoter-luciferase reporter | inhibition, % at 5 µM | actives 0.23% (n = 290,000);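 active means inhibition above a per-plate limit of that plate's mean compound inhibition plus 3 SD, cut at about 60% in these data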;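 further: 0% = DMSO wells and 100% = LY294002 at 200 µM; higher means less KLF5 promoter-driven luciferase light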
APP transl inh – inhibitors of APP translation via 5'UTR reporter, primary screen, APP 5'UTR luciferase, SH-SY5Y cells | AID 1285, 2008 | SH-SY5Y APP 5'UTR-luciferase reporter, luminescence | actives 0.82% (n = 190,000) | inhibition, % at 2 µM;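 active means inhibition above a set limit, derived from the sample mean plus 3 SD, cut at about 45% in these data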
Ba/F3 V617F tox – reduced viability of JAK2V617F-dependent Ba/F3 cells, primary screen, JAK2V617F inhibitor project, cell-based, Ba/F3 EpoR-JAK2V617F, luminescence | ATP luminescence | inhibition, % at 5.6 µM | actives 1.1% (n = 220,000) | AID 1446, 2008;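 active means inhibition above the campaign mean plus 3 SD over all tested compounds, cut at about 24% in these data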;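 further: cytokine-independent growth of Ba/F3 cells driven by EpoR plus mutant JAK2; 0% = DMSO-treated cells and 100% = JAK inhibitor I control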
BaF3 parental – parental Ba/F3 cell viability inhibition, counter-screen for JAK2V617F inhibitor project, murine pro-B, CellTiter-Glo luminescence | CellTiter-Glo ATP luminescence | inhibition, % at 5.6 µM | actives 1.1% (n = 220,000) | AID 1486, 2009;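 active means inhibition above a per-campaign cutoff, the mean inhibition of all tested compounds plus 3 SD, cut at about 27% in these data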;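 further: 0% = DMSO wells and 100% = JAK Inhibitor I control wells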
aSyn UTR inh – MLPCN primary screen, SNCA 5' untranslated region. alpha-synuclein 5'UTR reporter, inhibitor activity. inhibition, % (tested at 7.5 µM). actives 0.82% (n = 300,000); in the data active means inhibition above about 60%;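 further: H4 neuroglioblastoma cells stably carrying SNCA 5'UTR luciferase fusion; 0% = DMSO wells and 100% = positive control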
IEC-6 cytotox – cytotoxicity in IEC-6 intestinal epithelial cells, primary screen, cytotoxicity control for KLF5 inhibitor project, cell-based, luminescence. AID 1825, 2009. actives 0.78% (n = 290,000). IEC-6 cytotoxicity, luminescence viability. inhibition, % at 5 µM;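 further: 0% = plate median of test compound wells and 100% = cytotoxic reference compound wells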
IEC-6 tox confirm – cytotoxic compounds in IEC-6 epithelial cells, confirmation, cytotoxicity control, cell-based, luminescence; inhibition, % at 5 µM; IEC-6 rat intestinal epithelial viability; shares compounds with IEC-6 cytotox; AID 1907, 2009; actives 63% (n = 1,900);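 further: 0% = vehicle and 100% = reference cytotoxic drug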
* hit, by the source's call; i = inactive; ? = inconclusive; / = no result shown. Sampled rows, rich in hits. Any-hit rate of the full collection: about 2.2%. Unless noted, no stated cut-off is given here; in the data, active means inhibition above about 22%; inactive means the rest.

SMILES	KLF5 inh	APP transl inh	Ba/F3 V617F tox	BaF3 parental	aSyn UTR inh	IEC-6 cytotox	IEC-6 tox confirm
COc1ccc(/C=C(/NC(=O)c2ccc(OC)c(OC)c2)C(=O)NCCCn2ccnc2)cc1	-1	/	/	/	-13	-1	/
COc1cccc(/C=N/NC(=O)c2cc3c(OC)cccc3[nH]2)c1OC	-4	2	1	6	-4	-1	/
Cc1cccn2c(=O)c3cc(C(=O)NCCc4ccccc4)c(=N)n(Cc4ccco4)c3nc12	25	/	/	/	-27	63*	-2
Cc1nc2c(sc3nc4c(cc32)COC(C)(C)C4)c(=O)n1CC(=O)NCc1ccco1	52	-5	76*	79*	-69	63*	38*
C=CCc1cccc([C@@H]2[C@@H](C)CC[C@H]3C(=O)N4[C@@H](c5cc(OC)c(OC)c(OC)c5)c5[nH]c6ccccc6c5C[C@H]4C(=O)N23)c1	35	-3	-4	-1	31	34*	9
O=C(N/N=C/c1ccc([N+](=O)[O-])s1)c1ccncc1	-9	14	1	8	-64	-4	/
CN[C@@H]1CC[C@H](c2ccc(Cl)c(Cl)c2)c2ccccc21	-16	/	/	/	/	/	/
Cc1ccc(C(=O)c2cc([N+](=O)[O-])ccc2N2CCCCC2)cc1C	3	94*	83*	75*	56	58*	61*
CCOc1ccc2nc(NC(=O)Nc3ccccc3)sc2c1	-143	-148	7	11	-131	6	/
CCN(c1ccccc1)S(=O)(=O)c1ccc(C(=O)Nc2ccncc2)cc1	/	/	/	/	-29	/	/
CN1/C(=C\C(=O)CSc2ncn[nH]2)C(C)(C)c2ccccc21	7	-7	8	15	10	5	/
Oc1ccc2ccccc2c1CN1CCN(c2ccccc2)CC1	-25	-2	0	3	-19	1	/
c1ccc2c(NCCc3c[nH]c4ccccc34)c3ccccc3nc2c1	-19	/	/	/	i	22*	16
COC(=O)c1cccc(/C=N/NC(N)=S)c1O	54	/	0	7	-17	49*	12
Cc1ccc(C(=O)c2cc([N+](=O)[O-])ccc2N2CCN(C)CC2)cc1	15	63*	6	26	?	44*	38*
O=C(O)c1cccnc1Nc1ccc(Cl)cc1	-11	-10	28*	33*	-3	34*	23*
COc1ccc(-c2ccc(CCC(=O)O)n2CC(=O)Nc2ccccc2C)cc1	-29	/	/	/	-7	0	/
C/C(=N\NC(=O)CN1CCCCC1)c1cccc([N+](=O)[O-])c1	/	/	/	/	-93	/	/
CC(=O)c1cccc(NC(=O)CN(C)S(=O)(=O)c2ccc3c(c2)CC(C)N3C(C)=O)c1 (configuration not stated)	-17	/	/	/	19	-4	/
Cc1cc(O)c(-c2cc(C(=O)Nc3ccc(S(=O)(=O)N4CCOCC4)cc3)[nH]n2)cc1C	-13	-10	-2	3	14	2	/
CC(C)c1nnc(NC(=O)c2ccc3c(c2)OCO3)s1	-143	-148	2	3	?	5	/
O=C(c1ccc(CS(=O)c2ccccc2Cl)o1)N1CCN(c2ccccc2)CC1 (configuration not stated)	53	/	/	/	110*	80*	57*
CCOC(=O)c1[nH]c(C)c(/C(O)=C2\C(=O)C(=O)N(CCN(C)C)C2c2ccc(C)o2)c1C (configuration not stated)	20	6	6	6	10	25*	11
C/C(CC(=O)N1CCCC1)=N\NC(=O)c1cc2ccccc2cc1O	-15	/	4	3	-18	0	/
Cc1ccc(C2NC(=O)c3ccccc3N2)s1 (configuration not stated)	43	18	83*	80*	-168	73*	8
CC(C)n1c(SCC(=O)NC2CC2)nnc1-c1ccco1	-13	/	/	/	26	3	/
Clc1nc(Cl)nc(-c2cn(-c3ccccc3)c3ccccc23)n1	0	/	2	1	8	6	/
Cc1cc(O)c(C2=Nc3ccccc3SC(c3ccc(Cl)cc3)C2)c(=O)o1 (configuration not stated)	-17	-112	-2	2	-261	0	/
Cc1ccccc1CN(C)Cc1cc(=O)oc2c(C)c(C)ccc12	-22	/	/	/	14	28*	18
COc1cc(NC2CCCCC2O)c2nc(-c3ccc(Cl)cc3)ccc2c1 (configuration not stated)	-52	/	-3	0	-94	23*	11
